# Assay outcomes (PubChem)
# An excerpt weighted towards active compounds, which were near 12% of everything screened.
# G9a inh: G9a (human) methyltransferase inhibition; G9a H3K9 monomethylation, AlphaScreen, 2 h; hit rate 8.8% among 350,000; Potency, µM (titrated, usually from 102 µM), for the others: top-dose activity, negative = inhibition, usual class: inhibitors; Q96KQ7; further: on the % scale 0 is the no-effect control and ±100 the full control effect; nearly all actives have a fitted effect of over 75% in size
#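 Enzyme 20 nM + cpd, 15 min RT; add b-H3K9 pep 500 nM / SAM 20 uM; 2 h RT; anti-H3K9me1 Ab 0.5 ug/mL + SA donor / anti-rabbit acceptor beads 20 ug/mL each, 10 min; AlphaScreen read.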
# HP1b chromo inh: inhibitors of HP1-beta chromodomain binding to methylated histone tails. P83916. AlphaScreen HP1-beta / biotin-H3K9me3 peptide binding. Potency, µM (top dose mostly 114 µM), without a hit: at the top dose activity change, negative = inhibition, actives largely listed as inhibitors. hit rate 0.56% among 390,000. AID 540317; further: nearly all actives have a fitted effect of over 70% in size
#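 AlphaScreen: HP1-beta (50 nM) preformed 30 min with biotin-H3(1-18)K9me3 peptide (50 nM) in PBS pH 7.4, 0.01% Tween-20. Compound added for 30 min at RT, then streptavidin donor/nickel chelate acceptor beads (10 ug/mL) for 30 min.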
# BAZ2B block: BAZ2B (human) inhibition; Q9UIF8; AlphaScreen BAZ2B-H3K14Ac peptide displacement; Potency, µM (doses to about 114 µM), for inactives: at the highest dose activity change, negative = inhibition, hits mostly inhibitors; hit rate 4.4% among 360,000; further: on the % scale 0 is the no-effect control and ±100 the full control effect; nearly all actives have a fitted effect of over 60% in size
#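 In this displacement format the biotinylated H3(5-23) peptide acetylated at Lys14 serves as ligand at 50 nM, with BAZ2B at 50 nM in PBS pH 7.4 containing 0.01% Tween-20. Donor and acceptor beads are 10 ug/mL final.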
# JMJD2A Tudor: JMJD2A Tudor domain (human) inhibition. O75164. AlphaScreen JMJD2A-Tudor / H3K4me3 peptide binding. Potency, µM (titrated, usually from 114 µM), without a hit: at the top dose activity change, negative = inhibition, most hits filed as inhibitors. hit rate 4.4% among 390,000. AID 504339; further: on the % scale 0 is the no-effect control and ±100 the full control effect; nearly all actives have a fitted effect of over 50% in size
# L3MBTL1 inh: L3MBTL1 (human) inhibition | AlphaScreen L3MBTL1–H3K9me1 peptide binding | Potency, µM (highest dose often 57.1 µM), for the others: at the highest dose activity, negative = inhibition, actives largely listed as inhibitors | hit rate 0.66% among 230,000; further: on the % scale 0 is the no-effect control and ±100 the full control effect; nearly all actives have a fitted effect of over 60% in size
#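 Displacement of a biotinylated histone H3(1-15) peptide monomethylated at Lys9 (75 nM) from L3MBTL1 (50 nM) was measured by AlphaScreen after a 30 min room-temperature compound incubation; cefsulodin titration served as intraplate control.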
# Sfp inh: Sfp phosphopantetheinyl transferase inhibition | Q9F4F7 | AID 1490 | Potency, µM, inactives show largest response in the series, negative = inhibition, most hits filed as inhibitors | Biochemical Sfp PPTase activity, qHTS | hit rate 3.5% among 310,000;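 further: the enzyme is Sfp with the accession as filed and its product quenches rhodamine fluorescence; 0% = enzyme reaction without inhibitor and -100% = no enzyme wells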
#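 Buffer: 50 mM Hepes-Na pH 7.6, 10 mM MgCl2, 0.01% Nonidet P-40, 0.01% BSA. Enzyme 15 nM, pre-exposed to compound 15 min; substrates then added and fluorescence change tracked over 30 min.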
# * = called active by the depositor; ? = inconclusive; nt = not tested or not shown; [ ] = another dose, or the depositor's remark. The call rests on the fitted dose curve; in most records, active means well fitted curve in the direction sought with a large enough effect; inconclusive means small, poorly fitted or top-dose-only effect, or another doubt; inactive means no such curve, though single readings can be large; an effect the other way counts as inactive or inconclusive. Potency means the concentration at half of the fitted maximal effect.
SMILES,G9a inh,HP1b chromo inh,BAZ2B block,JMJD2A Tudor,L3MBTL1 inh,Sfp inh
COc1ccc(NC(=O)CN(C)CC(=O)Nc2sc3c(c2C(N)=O)CCC3)cc1,50.1µM*,7.3%,-4.3%,-29.7%,-5.2%,nt
O=C(Nc1ccc2c(c1)OCCO2)C1CC1c1ccccc1 (stereo unspecified),6.0%[59 µM],11.3%,-10.2%,-19.6%,2.9%,-1.7%
COc1ccc(CNC(=O)c2ccc(NC(=O)N3CCSc4ncccc43)cc2)c(OC)c1,?,-9.7%,?,-19.0%,nt,nt
CCOC(=O)C1CCCN(Cc2sccc2C)C1 (stereo unspecified),22.4µM*,?,50.1µM*,2.82µM*,nt,-27.3%
Cc1cc(C(=O)C[N+]2(C)CCOCC2)c(C)n1-c1ccc(Br)cc1,-26.9%,-5.1%,-36.8%,?,12.2%,13.0%
O=C(CC1(CC(=O)N2CCOCC2)CCCC1)Nc1ccc(F)cc1,nt,18.4%,nt,-5.5%,-0.8%,nt
CCCCCC(=O)Nc1nc(C)c(-c2csc(Nc3cc(Cl)ccc3OC)n2)s1,?,?,?,?,-12.6%,-4.5%
CCC1CCc2[nH]nc(C(=O)O)c2C1 (stereo unspecified),25.1µM*,6.9%,?,50.1µM*,nt,-14.5%
CC1CC(C)CN(S(=O)(=O)c2ccc(NC(=O)CN3C(=O)NC(C)(c4ccccc4)C3=O)cc2)C1 (stereo unspecified),nt,1.1%,7.1%,-35.0%,nt,-0.1%
CCCCC(NC(=O)Cc1c(C)c2cc3c(C)c(C)oc3c(C)c2oc1=O)C(=O)O (stereo unspecified),6.8%,22.5%,-1.9%,-7.5%,nt,4.0%
O=C(CN1CCN(S(=O)(=O)c2cc(Cl)ccc2Cl)CC1)Nc1ccc2c(c1)OCCO2,20µM*,19.5%,-5.5%,-18.3%,-9.4%,8.3%
Nc1nc(SCn2nnc3ccccc3c2=O)n[nH]1,50.1µM*,18.8%,-10.7%,-10.1%,6.2%,-17.4%
O=C(N/N=C/C(Cl)=C/c1ccc([N+](=O)[O-])cc1)C(=O)Nc1cccc(C(=O)O)c1,?,7.0%,56.2µM*,?,-22.9%,-28.6%
COc1ccc(Cl)cc1NC(=O)NN1CCN(C)CC1,50.1µM*,36.3%,50.1µM*,3.1%,nt,5.3%
Oc1cccc(Nc2ncnc3c2oc2ccccc23)c1,50.1µM*,21.6%,?,-27.4%,nt,-8.5%
Cc1cccc(OCC(=O)NC(Cc2c[nH]c3ccccc23)C(=O)O)c1C (stereo unspecified),39.8µM*,-5.7%,-25.4%,-29.2%,nt,50.1µM*
CN1Cc2cc(C(=O)c3cc(Cl)cc(CSc4ncccn4)c3O)cnc2NC1=O,50.1µM*,nt,-30.3%,nt,-2.1%,1.8%
Cc1nc(CCNC(=O)CC2C(=O)NCCN2Cc2ccccc2)nc2c1CCC2 (stereo unspecified),50.1µM*,16.3%,-34.3%,-25.7%,nt,-4.1%
Cc1ccc(OCCOCCN2CCN(C)CC2)c(C(C)(C)C)c1,14.1µM*,?,56.2µM*,5.62µM*,-5.2%,50.1µM*
COc1ccc(-c2noc(CN(C(=O)c3cc(OC)c(OC)cc3OC)C(C)C)n2)cc1,-23.3%[59 µM],17.2%,?,-22.6%,nt,nt
CCc1ccc(NC(=O)CN(CC(=O)Nc2ccc(CC)cc2)CC(C)O)cc1 (stereo unspecified),-27.0%[2.33 µM],1.2%,-18.4%,?,nt,13.4%
N[C@H](Cc1ccc(O)cc1)C(=O)O,30.3%[59 µM],nt,nt,nt,nt,-5.8%
COc1cccc(CNc2ccccc2O)c1OCc1ccccc1F,35.5µM*,44.7µM*,31.6µM*,44.7µM*,?,50.1µM*
CCNc1nc(NCC)nc(OCC(=O)O)n1,?,6.0%,-27.6%,-12.0%,nt,14.4%
OC(COCC1COc2ccccc2O1)CN1CCCCC1 (stereo unspecified),-11.5%,1.7%,-2.1%,-24.7%,-1.8%,10.5%
O=C(O)c1ccccc1C(=O)Nn1cnnc1,-7.9%,7.5%,-14.7%,-18.1%,nt,16.7%
